Values without a mark were called inactive.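 Rule for the calls: active = growth AUC significantly below the DMSO wells by Dunnett test; inactive = the rest.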

For this assay, the system named is Pseudomonas 2 (Pseudomonas vancouverensis). As to the kind of experiment: relative growth (AUC of 72 h growth curve relative to DMSO control, dAUC) (ratio); higher = more growth (less inhibition), active = hit call of the paper. As to conditions: 20 µM. Summed up: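 Cultures grown to carrying capacity in Luria–Bertani medium, drawn from Icelandic stream sediment and Silwood Park soil isolates and whole sediment communities, were diluted 1:100 into 96-well plates with each chemical at 20 µM (1% DMSO) and read at A600 hourly for 72 h. The spline-integrated area under the growth curve, divided by the mean of the DMSO controls, is reported as relative growth (dAUC). Values are means of three biological replicates.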
For the molecule `CCOc1cc(Oc2ccc(C(F)(F)F)cc2Cl)ccc1[N+](=O)[O-]`, the relative growth was 0.992.
The value for `O=C(NC(=O)c1c(F)cccc1F)Nc1ccc(OC(F)(F)C(F)OC(F)(F)F)c(Cl)c1` (stereo not drawn) was 1.01; that for `Cc1cc(C)nc(Nc2ccccc2)n1` was 0.956; that for `CC(C)NC(=O)N1CC(=O)N(c2cc(Cl)cc(Cl)c2)C1=O` was 0.94.
On to `Cc1nnc(-c2ccccc2)c(=O)n1N`, for which the relative growth was 0.997.
Regarding `CSc1nc(NC(C)C)nc(NC(C)C)n1`, the relative growth was 1.02.
Take `C/C(=N\C#N)N(C)Cc1ccc(Cl)nc1`: the relative growth is 1.
`Cc1cccc2sc3nncn3c12`: the relative growth is 0.997.
Consider `Fc1ccc(Oc2ccnc3cc(Cl)cc(Cl)c23)cc1`, for which the relative growth was 1.02.
On to `COP(N)(=O)SC` (stereo not drawn), for which the relative growth was 0.982.
Consider `COc1cc(OC)nc(NC(=O)NS(=O)(=O)c2ncccc2C(=O)N(C)C)n1`, for which the relative growth is 1.
Consider `CC[C@H]1CCC[C@H](O[C@H]2CC[C@H](N(C)C)[C@@H](C)O2)[C@@H](C)C(=O)C2=C[C@@H]3[C@@H](C=C(C)[C@@H]4C[C@@H](O[C@@H]5O[C@@H](C)[C@H](OC)[C@@H](OC)[C@H]5OC)C[C@@H]34)[C@@H]2CC(=O)O1.CC[C@H]1CCC[C@H](O[C@H]2CC[C@H](N(C)C)[C@@H](C)O2)[C@@H](C)C(=O)C2=C[C@H]3[C@@H]4C[C@H](O[C@@H]5O[C@@H](C)[C@H](OC)[C@@H](OC)[C@H]5OC)C[C@H]4C=C[C@H]3C2CC(=O)O1`, for which the relative growth is 0.981.
The value for `COC(=O)N(C(=O)N1CO[C@@]2(C(=O)OC)Cc3cc(Cl)ccc3C2=N1)c1ccc(OC(F)(F)F)cc1` was 0.991; that for `N#Cc1c[nH]cc1-c1cccc2c1OC(F)(F)O2` was 1; that for `CC(C)N(C(=O)COc1nnc(C(F)(F)F)s1)c1ccc(F)cc1` was 1.03.
The result for `CC1(C)C(C=C(Cl)Cl)C1C(=O)OC(C#N)c1ccc(F)c(Oc2ccccc2)c1` (stereo not drawn) reads 1.02.
The value for `Cc1c(COC(=O)[C@@H]2[C@H](/C=C(\Cl)C(F)(F)F)C2(C)C)cccc1-c1ccccc1` (racemic) was 0.983.
As to `COc1cc(C)c(C(=O)c2c(OC)ccc(Br)c2C)c(OC)c1OC`, the relative growth is 1.01.
With `CC(C)(C)C(O)(CCc1ccc(Cl)cc1)Cn1cncn1` (stereo not drawn), the relative growth is 0.962.
With `CCCC(Cn1cncn1)c1ccc(Cl)cc1Cl` (stereo not drawn), the relative growth was 0.994.
As for `C[C@@H]1[C@@H](c2ccc(Cl)cc2)SC(=O)N1C(=O)NC1CCCCC1`, the relative growth was 0.976.
For `O=C1C2(Cl)C3(Cl)C4(Cl)C(Cl)(Cl)C5(Cl)C3(Cl)C1(Cl)C5(Cl)C24Cl` (stereo not drawn), the relative growth was 0.962.
The value for `OC(Cc1ccccc1Cl)(Cn1nc[nH]c1=S)C1(Cl)CC1` (stereo not drawn) was 0.995.
On to `CC1(C)[C@H](C(=O)O[C@H](C#N)c2cccc(Oc3ccccc3)c2)[C@@H]1C=C(Br)Br`, for which the relative growth is 1.03.
As for `N#Cc1c(Cl)c(Cl)c(Cl)c(C#N)c1Cl`, the relative growth was 0.972.
Take `CCOc1ccc(C(C)(C)COCc2cccc(Oc3ccccc3)c2)cc1`: the relative growth is 0.998.
In the case of `Cc1cc(C(F)(C(F)(F)F)C(F)(F)F)ccc1NC(=O)c1cccc(I)c1C(=O)NC(C)(C)CS(C)(=O)=O`, the relative growth is 0.842 (active).
As for `N#Cc1nn(-c2c(Cl)cc(C(F)(F)F)cc2Cl)c(N)c1[S+]([O-])C(F)(F)F` (stereo not drawn), the relative growth is 0.948.
Turning to `CNC(=O)Oc1cccc2ccccc12`, the relative growth is 1.04.
On to `CO/N=C(/C(=O)OC)c1ccccc1CO/N=C(\C)c1cccc(C(F)(F)F)c1`, for which the relative growth was 1.
As for `CC1(C)CON(Cc2ccccc2Cl)C1=O`, the relative growth was 0.981.
On to `CCCN(CCC)C(=O)SCc1ccccc1`, for which the relative growth is 1.05.
Take `CC[C@H](C)[C@H]1O[C@]2(C=C[C@@H]1C)C[C@@H]1C[C@@H](C/C=C(\C)[C@@H](O[C@H]3C[C@H](OC)[C@@H](O[C@H]4C[C@H](OC)[C@@H](O)[C@H](C)O4)[C@H](C)O3)[C@@H](C)/C=C/C=C3\CO[C@@H]4[C@H](O)C(C)=C[C@@H](C(=O)O1)[C@]34O)O2.CO[C@H]1C[C@H](O[C@H]2[C@H](C)O[C@@H](O[C@@H]3/C(C)=C/C[C@@H]4C[C@@H](C[C@]5(C=C[C@H](C)[C@@H](C(C)C)O5)O4)OC(=O)[C@@H]4C=C(C)[C@@H](O)[C@H]5OC/C(=C\C=C\[C@@H]3C)[C@]54O)C[C@@H]2OC)O[C@@H](C)[C@@H]1O`: the relative growth is 1.01.

Source of the values: the supplement of paper PMC12067926.
